Reference: PubChem BioAssay (NCATS)
Inconclusive results are not listed. Unless noted, calls come from the whole dose curve; as a rule, active = well fitted curve in either direction with a large enough effect (not every such curve was filed as active); inconclusive = small, poorly fitted or top-dose-only effect, or another doubt; inactive = flat fitted curve, though single readings scatter.

Columns and labels:
[1] = AP1 Signaling Pathway (AID 357); conditions: ME-180 AP-1-bla reporter, EGF-induced, beta-lactamase ratio, 5 h; at 17.2 µM (top of the series) unless noted;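 note: ME-180 reporter cells stimulated with EGF at its EC50 level; % is set by controls: 0 for no effect and ±100 for the full control effect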
Outline: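 A ratiometric CCF4 readout (405 nm excitation; 460 and 530 nm emission) quantified AP-1-driven beta-lactamase in ME-180 cells after 5 h with compound and EC50 EGF; AC50 values were derived for activators and inhibitors.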

[2] = NFAT Signaling Pathway (AID 444); conditions: Jurkat NFAT-bla M1, carbachol, beta-lactamase ratio, 5 h; at 17.2 µM (top of the series) unless noted;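 note: carbachol stimulus at about its EC50 of 1 µM final; % is set by controls: 0 for no effect and ±100 for the full control effect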
Outline: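 Jurkat cells with NFAT-driven β-lactamase reporter and co-expressed M1 receptor, stimulated with carbachol (final 1 uM, ~EC50), compound titration, 5 h at 37 °C. CCF4 loaded 1 h at RT; 460/530 nm ratio gave %activity and AC50.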

[3] = Stat Signaling Pathway (AID 446); conditions: ME-180 SIE beta-lactamase reporter, IL-6 stimulated, 5 h; at 17.2 µM (top of the series) unless noted;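 note: ME-180 cervical cancer cells given 40 pM IL-6 alongside compound; SIE-controlled beta-lactamase reporter measured as 460/530 nm FRET emission ratio; % is set by controls: 0 for no effect and ±100 for the full control effect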
Outline: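 Screening format detects activators and inhibitors alike: ME-180 SIE-bla cells stimulated at 40 pM IL-6 for 5 hrs with compound, then dual-emission beta-lactamase read at 405 nm excitation.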

[4] = target: Glucocorticoid receptor (Homo sapiens) (UniProt P04150); assay: GR-GFP Redistribution (AID 450;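 active = compounds whose dose series gives a full or clear partial fitted curve of increased nuclear translocation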; note: potency is the fitted concentration of half-maximal effect)
Sequence of Glucocorticoid receptor (Homo sapiens) (P04150 whole entry, looked up): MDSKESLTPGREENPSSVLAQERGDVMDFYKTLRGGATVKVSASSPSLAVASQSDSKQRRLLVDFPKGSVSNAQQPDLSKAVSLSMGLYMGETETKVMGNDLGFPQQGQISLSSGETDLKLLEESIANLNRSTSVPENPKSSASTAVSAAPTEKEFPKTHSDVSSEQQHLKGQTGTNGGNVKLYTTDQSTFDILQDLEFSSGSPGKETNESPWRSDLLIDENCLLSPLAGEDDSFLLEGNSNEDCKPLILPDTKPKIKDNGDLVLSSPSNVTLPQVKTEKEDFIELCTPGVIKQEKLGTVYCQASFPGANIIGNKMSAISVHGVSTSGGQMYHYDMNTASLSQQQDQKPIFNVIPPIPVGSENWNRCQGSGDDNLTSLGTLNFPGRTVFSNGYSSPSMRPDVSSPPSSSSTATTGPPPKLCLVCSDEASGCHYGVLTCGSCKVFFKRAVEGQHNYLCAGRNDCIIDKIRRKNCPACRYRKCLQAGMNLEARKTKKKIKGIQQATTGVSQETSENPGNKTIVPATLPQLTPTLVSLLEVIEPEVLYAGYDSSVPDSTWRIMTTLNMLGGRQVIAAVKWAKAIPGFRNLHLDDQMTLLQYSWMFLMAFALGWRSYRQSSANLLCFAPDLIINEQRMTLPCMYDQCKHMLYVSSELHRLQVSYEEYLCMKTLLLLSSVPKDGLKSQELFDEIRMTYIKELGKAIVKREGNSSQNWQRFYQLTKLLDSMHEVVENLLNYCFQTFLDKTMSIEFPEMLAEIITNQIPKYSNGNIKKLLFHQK

Cc1cc(C)c(C#N)c(SCC(=O)NC2CC2)n1
inactive: activity change, negative = inhibition [1] 5.34% | activity change, negative = inhibition [2] -3.32% | activity, negative = inhibition [3] 8.05% | Potency [4] > 20.6 µM

COc1ccc(-c2oc3ncn4nc(Cc5ccccc5)nc4c3c2-c2ccc(OC)cc2)cc1
inactive: activity change, negative = inhibition [1] -0.634% | activity change, negative = inhibition [2] -13% | activity, negative = inhibition [3] -13.3% | Potency [4] > 20.6 µM

CCCOc1ccc(C2NC(=O)NC2=O)cc1 (configuration not stated)
inactive: activity change, negative = inhibition [1] 5.97% | activity change, negative = inhibition [2] 9.35% | activity, negative = inhibition [3] -1.78% | Potency [4] > 20.6 µM

COc1ccc(N2C(=O)C3C(C2=O)C2C=CC3C23CC3)c(OC)c1 (configuration not stated)
inactive: activity change, negative = inhibition [1] 16.2% | activity change, negative = inhibition [2] 5.04% | activity, negative = inhibition [3] 0.0769% | Potency [4] > 20.6 µM

O=C(O)CC1SC(=Nc2cccc(C(F)(F)F)c2)NC1=O (configuration not stated)
inactive: activity change, negative = inhibition [1] 7.22% | activity change, negative = inhibition [2] 9.67% | activity, negative = inhibition [3] -0.717% | Potency [4] > 20.6 µM

COc1cc(C2C(C(=O)c3sc(C)nc3C)=C(O)C(=O)N2CCN(C)C)cc(OC)c1OC (configuration not stated)
inactive: activity change, negative = inhibition [1] -0.396% | activity change, negative = inhibition [2] 1.9% | activity, negative = inhibition [3] 8.27% | Potency [4] > 20.6 µM

CCOC(=O)c1c(C)[nH]c(/C(C)=N/O)c1C
inactive: activity change, negative = inhibition [1] -4.81% | activity change, negative = inhibition [2] 3.09% | activity, negative = inhibition [3] -8.45% | Potency [4] > 20.6 µM

COc1cc(=O)[nH]c(=O)n1CC(=O)c1ccccc1
inactive: activity change, negative = inhibition [1] 1.4% | activity change, negative = inhibition [2] 3.25% | activity, negative = inhibition [3] 5.97% | Potency [4] > 20.6 µM

COc1cc(C2NC(=O)NC(C)=C2C(=O)Nc2cccc(C)c2C)cc(OC)c1OC (configuration not stated)
inactive: activity change, negative = inhibition [1] 2.82% | activity change, negative = inhibition [2] 10.2% | activity, negative = inhibition [3] -2.31% | Potency [4] > 20.6 µM

Cc1cc2c(C)nc(Cc3ccccc3)nc2o1
inactive: activity change, negative = inhibition [1] -3.87% | activity change, negative = inhibition [2] -3.38% | activity, negative = inhibition [3] 5.35% | Potency [4] > 20.6 µM

Nc1ncnc2nc(SCc3ccccc3)[nH]c12
inactive: activity change, negative = inhibition [1] -9.21% | activity change, negative = inhibition [2] -4.19% | activity, negative = inhibition [3] -9.74% | Potency [4] > 20.6 µM

Cc1ccc(NC(=O)c2cc(N3CCOCC3)nc3ccccc23)cc1
inactive: activity change, negative = inhibition [1] -15.5% | activity change, negative = inhibition [2] 19.3% | activity, negative = inhibition [3] -12.2% | Potency [4] > 20.6 µM

CC(=O)C1=C(O)C(=O)N(c2cccc(C(=O)O)c2)C1c1ccccc1F (configuration not stated)
inactive: activity change, negative = inhibition [1] -4.91% | activity change, negative = inhibition [2] 3.23% | activity, negative = inhibition [3] 10.6% | Potency [4] > 20.6 µM

CCOC(=O)c1c(C)n(C)c2ccc(OC)c(NC(=O)CN3CCN(Cc4ccccc4)CC3)c12
inactive: activity change, negative = inhibition [1] -11% | activity change, negative = inhibition [2] -8.48% | activity, negative = inhibition [3] -7.51% | Potency [4] > 20.6 µM

COc1cc(S(=O)(=O)N2CCN(C)CC2)c(OC)cc1Br
inactive: activity change, negative = inhibition [1] 9.1% | activity change, negative = inhibition [2] -13.8% | activity, negative = inhibition [3] 3.25% | Potency [4] > 20.6 µM

C=CCN1C(=O)CC(C(=O)NC)SC1=Nc1ccc(C(=O)OCC)cc1 (configuration not stated)
inactive: activity change, negative = inhibition [1] -3.69% | activity change, negative = inhibition [2] 16.7% | activity, negative = inhibition [3] -3.3% | Potency [4] > 20.6 µM

COC(=O)c1c(-n2cnnn2)sc(C)c1C
inactive: activity change, negative = inhibition [1] -20.5% | activity change, negative = inhibition [2] 2.79% | activity, negative = inhibition [3] 6.13% | Potency [4] > 20.6 µM

COc1ccc(-c2cc(-c3ccccc3)n3ncnc3n2)cc1
inactive: activity change, negative = inhibition [1] -5.02% | activity change, negative = inhibition [2] -9.06% | activity, negative = inhibition [3] 1.12% | Potency [4] > 20.6 µM
